Measurements reported in PubChem BioAssay (EPA / NIEHS).
Results filed as inconclusive are left out. Activity calls are given as the source filed them. Rule for the calls, unless noted: active = hit-call score of the fitted dose curve at least 0.9, where 1 is the maximum; inconclusive = response in the unintended direction; inactive = score below 0.9.

How the values were obtained:
[1] = ATG_M_06_TRANS: Attagene TRANS-FACTORIAL HepG2 Assay for M06 Transcription Factor (Internal Marker) (AID 2282983); conditions: HepG2 Attagene TRANS M06 internal marker reporter
In short: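 Background-control reporter readout: after 24 h chemical exposure of transiently transfected HepG2 (GAL4-UAS reporter units), mRNA quantified by RT-PCR with fluorescent labeling and capillary electrophoresis. Gain-of-signal fitting against DMSO baseline.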

[2] = ATG_M_32_TRANS: Attagene TRANS-FACTORIAL HepG2 Assay for M32 Transcription Factor (Internal Marker) (AID 2282984); conditions: HepG2 Attagene TRANS M32 internal marker reporter;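 note: transcript level of a background control reporter unit measured by RT-PCR and capillary electrophoresis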
In short: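 Internal-marker readout from a multiplexed transcription reporter panel. HepG2 cells were transfected with GAL4-UAS reporter units, treated 24 hours, and reporter transcript levels determined by fluorescence after RT-PCR and capillary separation.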

[3] = target: Nuclear receptor subfamily 4 group A member 2 (Homo sapiens) (UniProt P43354); test: ATG_NURR1_TRANS: Attagene TRANS-FACTORIAL HepG2 Assay for human Nuclear Receptor Related Protein 1 (NURR1) (AID 2282985); conditions: HepG2 Attagene TRANS reporter, mRNA readout
Chain of Nuclear receptor subfamily 4 group A member 2 (Homo sapiens) (P43354 whole entry, looked up): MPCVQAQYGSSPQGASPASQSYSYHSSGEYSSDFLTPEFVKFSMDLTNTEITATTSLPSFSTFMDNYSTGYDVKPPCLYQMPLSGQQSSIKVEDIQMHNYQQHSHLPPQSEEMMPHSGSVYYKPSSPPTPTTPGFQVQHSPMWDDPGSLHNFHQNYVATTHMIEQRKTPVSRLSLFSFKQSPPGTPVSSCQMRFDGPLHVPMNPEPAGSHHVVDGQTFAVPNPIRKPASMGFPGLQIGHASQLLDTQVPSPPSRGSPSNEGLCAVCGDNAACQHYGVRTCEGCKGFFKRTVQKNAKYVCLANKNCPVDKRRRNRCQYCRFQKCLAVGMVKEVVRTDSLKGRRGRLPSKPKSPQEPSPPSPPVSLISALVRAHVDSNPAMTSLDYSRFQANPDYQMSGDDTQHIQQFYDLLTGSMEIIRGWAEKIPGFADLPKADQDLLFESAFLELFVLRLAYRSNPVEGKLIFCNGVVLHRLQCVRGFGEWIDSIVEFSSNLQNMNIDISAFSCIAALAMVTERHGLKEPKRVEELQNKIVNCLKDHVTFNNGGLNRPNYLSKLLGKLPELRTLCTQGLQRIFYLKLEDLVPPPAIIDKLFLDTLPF
In short: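 Endpoint: reporter mRNA increase relative to DMSO. HepG2 cells transfected with reporter units, treated 24 h; RNA processed by RT-PCR, labelling, HpaI digestion and capillary electrophoresis.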

[4] = target: Transcriptional activator Myb (Homo sapiens) (UniProt P10242); test: ATG_Myb_CIS: Attagene CIS-FACTORIAL HepG2 Assay for human Myeloblastosis (Myb) Proto-Oncogene Transcription Factor (AID 2282986; active = hit-call score of the fitted dose curve at least 0.9, where 1 is the maximum; inactive = score below 0.9); conditions: HepG2 Attagene CIS-FACTORIAL Myb reporter transcription; actives raise or lower the signal
Chain of Transcriptional activator Myb (Homo sapiens) (P10242 whole entry, looked up): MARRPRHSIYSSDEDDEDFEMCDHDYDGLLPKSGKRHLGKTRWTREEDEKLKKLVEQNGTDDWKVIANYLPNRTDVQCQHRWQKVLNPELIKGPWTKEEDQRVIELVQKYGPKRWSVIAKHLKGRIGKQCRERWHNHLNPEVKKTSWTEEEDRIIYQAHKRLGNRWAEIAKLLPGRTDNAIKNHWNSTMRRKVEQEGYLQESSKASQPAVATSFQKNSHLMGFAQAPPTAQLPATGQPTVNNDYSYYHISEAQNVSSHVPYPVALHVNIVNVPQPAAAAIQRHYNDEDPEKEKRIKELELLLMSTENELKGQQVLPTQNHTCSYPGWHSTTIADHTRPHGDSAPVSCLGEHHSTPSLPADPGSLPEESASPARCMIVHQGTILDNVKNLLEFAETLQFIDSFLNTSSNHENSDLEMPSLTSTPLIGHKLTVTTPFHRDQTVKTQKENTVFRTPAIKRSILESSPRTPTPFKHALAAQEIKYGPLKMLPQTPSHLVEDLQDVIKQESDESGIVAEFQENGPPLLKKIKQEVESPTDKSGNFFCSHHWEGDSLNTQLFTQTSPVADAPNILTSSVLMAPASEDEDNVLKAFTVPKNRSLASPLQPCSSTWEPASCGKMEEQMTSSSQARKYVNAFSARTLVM
In short: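 HepG2, transient MRTU transfection (cis-element promoters, endogenous TF activity), 24 h compound exposure. Readout: reporter mRNA via RT-PCR, 6-FAM labeling, HpaI digest, capillary electrophoresis. Gain/loss fit vs DMSO.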

[5] = target: Oxysterols receptor LXR-beta (Homo sapiens) (UniProt P55055); test: ATG_LXRb_TRANS: Attagene TRANS-FACTORIAL HepG2 Assay for human Liver X Receptor beta (LXRb) (AID 2282981); conditions: HepG2 Attagene TRANS GAL4-LXRb reporter, mRNA
Chain of Oxysterols receptor LXR-beta (Homo sapiens) (P55055 whole entry, looked up, the tested form may be a part): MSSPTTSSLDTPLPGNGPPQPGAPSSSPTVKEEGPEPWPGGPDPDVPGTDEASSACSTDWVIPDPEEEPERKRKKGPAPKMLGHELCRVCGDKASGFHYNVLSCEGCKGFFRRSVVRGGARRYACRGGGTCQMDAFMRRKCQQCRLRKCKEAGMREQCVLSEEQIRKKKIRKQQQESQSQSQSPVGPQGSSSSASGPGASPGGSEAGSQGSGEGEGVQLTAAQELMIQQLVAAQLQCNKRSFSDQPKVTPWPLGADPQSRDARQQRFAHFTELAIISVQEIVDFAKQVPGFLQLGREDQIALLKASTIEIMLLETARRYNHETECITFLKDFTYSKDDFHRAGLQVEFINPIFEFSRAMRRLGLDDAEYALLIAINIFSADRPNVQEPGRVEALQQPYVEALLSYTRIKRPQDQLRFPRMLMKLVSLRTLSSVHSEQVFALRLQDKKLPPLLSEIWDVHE
In short: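 Multiplexed reporter assay, HepG2, 24 h dosing. Fluorescence of labelled RT-PCR products after capillary electrophoresis gives transcript level; positive fitting direction relative to DMSO.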

[6] = target: Hepatocyte nuclear factor 4-alpha (Homo sapiens) (UniProt P41235); test: ATG_HNF4a_TRANS: Attagene TRANS-FACTORIAL HepG2 Assay for human Hepatocyte Nuclear Factor 4 alpha (HNF4a) (AID 2282982); conditions: HepG2 HNF4a transactivation reporter, mRNA readout
Chain of Hepatocyte nuclear factor 4-alpha (Homo sapiens) (P41235 whole entry, looked up, the tested form may be a part): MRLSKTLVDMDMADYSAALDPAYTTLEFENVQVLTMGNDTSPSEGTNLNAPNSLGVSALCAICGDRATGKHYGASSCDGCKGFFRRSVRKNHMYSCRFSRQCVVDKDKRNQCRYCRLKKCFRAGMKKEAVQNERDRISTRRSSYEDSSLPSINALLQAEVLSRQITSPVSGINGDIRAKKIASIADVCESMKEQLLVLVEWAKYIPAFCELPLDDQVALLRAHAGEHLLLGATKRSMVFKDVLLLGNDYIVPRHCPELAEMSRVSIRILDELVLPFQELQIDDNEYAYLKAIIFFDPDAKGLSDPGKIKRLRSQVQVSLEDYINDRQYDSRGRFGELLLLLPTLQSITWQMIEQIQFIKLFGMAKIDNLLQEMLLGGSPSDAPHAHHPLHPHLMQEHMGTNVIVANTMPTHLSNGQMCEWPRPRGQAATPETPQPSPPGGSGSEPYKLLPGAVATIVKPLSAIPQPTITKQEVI
In short: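 Endpoint reflects transcriptional activation of a GAL4-UAS reporter by an HNF4a-GAL4 chimera in transfected HepG2 cells, 24 h post-dosing. Fluorescence from RT-PCR products separated by capillary electrophoresis; DMSO baseline.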

Measured: outcome

OCCOCCOCCO
inactive: [1] | [2] | [3] | [4]

CC[C@H](C)C(=O)O[C@H]1C[C@H](O)C=C2C=C[C@H](C)[C@H](CC[C@@H](O)C[C@@H](O)CC(=O)O)[C@H]21
inactive: [5] | [6] | [1]

c1ccc(C(O[C@@H]2CCCN(CCc3ccc4c(c3)OCO4)C2)c2ccccc2)cc1
not listed: [5]
inactive: all other assays above

O=S1(=O)CCCO1
inactive: [6] | [1] | [2] | [4]

NC(=O)NN=Cc1ccc([N+](=O)[O-])o1
inactive: [6] | [1] | [3]

CC(=O)c1ccccc1
inactive: [5] | [6] | [4]

Cn1cc[nH]c1=S
inactive: [1] | [2] | [3]

CNC(C)=O
inactive: [1] | [3]

CCc1cccc(CC)c1N
inactive: [6] | [1] | [3]

CCn1nc(C)c2c1C(=O)NCC(c1ccc(O)cc1)=N2
inactive: all assays above

CCCCC(CC)C(=O)OCCOCCOCCOC(=O)C(CC)CCCC (stereo not given)
inactive: [1] | [3]

O=C(O)c1cccc(C[C@@H]2COc3ccc(OCc4nc5cc(F)ccc5s4)cc3[C@@H]2O)c1
inactive: [2] | [3] | [4]

CCCCCCOC(=O)CC(CC(=O)OCCCCCC)(OC(=O)CCC)C(=O)OCCCCCC
inactive: [6] | [1] | [3]

CCCCOC(=O)c1ccccc1
inactive: [5] | [1] | [3]

CCCc1ccccc1
inactive: [6] | [1] | [3]
